High-throughput results from PubChem.
MCL1 BIM primary: disrupts human MCL1 binding to BIM-BH3 peptide; Q07820; GST-MCL1 / FITC-Bim-BH3 fluorescence polarization; inhibition, % at 10.9 µM; hit rate 0.68% among 320,000;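 active = inhibition above the mean inhibition of all tested compounds plus 3 SD, set per campaign, cut at about 40% in these data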;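 also: higher means more loss of mP so more displacement of Bim peptide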
Bcl-xL primary: Bcl-xL (human) inhibition; GST-Bcl-xL / FITC-Bim BH3 peptide fluorescence polarization; hit rate 0.7% among 320,000; inhibition, % at 10.9 µM;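 active = inhibition above the mean of all tested compounds plus 3 SD, cutoff set per campaign, cut at about 30% in these data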;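 also: inhibitors lower millipolarization by displacing the labeled peptide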
Target sequence (Q07817 whole entry, looked up): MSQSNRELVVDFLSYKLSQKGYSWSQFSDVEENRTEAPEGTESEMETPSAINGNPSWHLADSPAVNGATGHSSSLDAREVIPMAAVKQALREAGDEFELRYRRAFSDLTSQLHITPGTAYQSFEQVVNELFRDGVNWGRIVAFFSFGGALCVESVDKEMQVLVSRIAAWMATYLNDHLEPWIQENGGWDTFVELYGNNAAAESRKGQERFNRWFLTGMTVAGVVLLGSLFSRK
Yeast superoxide: caloric restriction mimetics inhibiting age-related superoxide in yeast; hit rate 0.18% among 330,000; S. cerevisiae aged cells, superoxide DHE fluorescence; stronger effect = lower value; superoxide response (% of plate mean), % at 10 µM; AID 2690;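 active = superoxide response under a set limit, about three screen SD below normal, cut at about 65% in these data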;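 also: yeast aged for seven days with compound at 30 °C before DHE staining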
MEX-5 binding: C. elegans MEX-5 TCR-2 RNA binding activity | Q9XUB2 | MEX-5/FITC-TCR2 RNA binding, fluorescence polarization; stronger effect = lower value | activity score (negative = inhibition of binding), % at 10 µM | hit rate 0.38% among 300,000;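 active = inhibition past about -25% in most replicates, and total fluorescence under double the plate's negative control median, limit read from the data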
LANA-H2A inh: blocks KSHV LANA binding to histone H2A/H2B; Q9QR71; hit rate 0.6% among 320,000; inhibition, % (concentration not given with the values); AID 2629; cell-free LANA-H2A/H2B peptide, fluorescence polarization; in the data active = inhibition mostly above about 10%, no sharp cut-off; inactive = mostly below about 6.7%
GLD-1 TGE inh: GLD-1-TGE RNA interaction inhibition (C. elegans); Q17339; purified GLD-1 + fluorescein TGE RNA, fluorescence polarization; inhibition, % at 5.96 µM; hit rate 0.44% among 320,000; AID 2280;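 active = percent inhibition above a per-plate cutoff, the plate mean of test compounds plus 3 SD, cut at about 30% in these data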
Target sequence (Q17339 whole entry, looked up): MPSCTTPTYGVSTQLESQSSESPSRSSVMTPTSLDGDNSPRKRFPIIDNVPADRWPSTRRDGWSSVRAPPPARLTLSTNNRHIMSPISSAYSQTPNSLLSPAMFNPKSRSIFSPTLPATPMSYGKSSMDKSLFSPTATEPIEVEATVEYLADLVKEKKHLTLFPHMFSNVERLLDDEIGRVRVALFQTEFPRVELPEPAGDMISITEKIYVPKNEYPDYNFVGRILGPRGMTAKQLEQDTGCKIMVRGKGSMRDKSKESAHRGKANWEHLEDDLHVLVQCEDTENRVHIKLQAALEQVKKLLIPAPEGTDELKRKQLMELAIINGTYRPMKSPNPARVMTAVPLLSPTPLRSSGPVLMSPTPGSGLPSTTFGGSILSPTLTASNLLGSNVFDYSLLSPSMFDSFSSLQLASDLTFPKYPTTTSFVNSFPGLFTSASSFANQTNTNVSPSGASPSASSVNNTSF
Each line names hits and unclear results; the compound was inactive in the other large screens. Sampled rows, rich in hits. Any-hit rate of the full collection: about 1.9%.

COc1cccc(/C=C/C(=O)OCC(=O)NCCCc2ccccc2)c1OC	none (no result: MCL1 BIM primary, Bcl-xL primary, MEX-5 binding)
O=c1cc(OCc2ccccc2)cc[nH]1	none (no result: MEX-5 binding)
O=C(NCc1cc(C(F)(F)F)ccc1Cl)c1cccc2c1C(=O)c1ccc(N3CCCCC3)cc1S2(=O)=O	GLD-1 TGE inh 76 (no result: MCL1 BIM primary, Bcl-xL primary, MEX-5 binding)
CCCCN(CCCC)c1nc(-c2ccncc2)nc2ccccc12	Yeast superoxide 65
COc1cccc(NC(=O)CN(C)C(=O)C23CC4CC(CC(Cl)(C4)C2)C3)c1	LANA-H2A inh 42 (no result: MEX-5 binding)
C=CCNC(=S)NCCO	none
CCN1CCN(C(CNS(=O)(=O)c2ccc(OC)cc2)c2cccnc2)CC1 (stereo unspecified)	LANA-H2A inh 14
CCCCn1c(N)c(N(CC(C)C)C(=O)c2ccco2)c(=O)[nH]c1=O	none
O=C(CNC(=O)C(c1ccccc1)c1ccccc1)N/N=C/c1ccc(O)cc1O	none
CCOc1ccc2cc(C#N)c(SCC(=O)NC(C)CC)nc2c1 (stereo unspecified)	LANA-H2A inh 33.8
O=C1C2CC=C(Cl)CC2C(=O)N1CCN1CCOCC1 (stereo unspecified)	none
Cc1ccc(S(=O)(=O)N2CCCCC2)cc1NC(=O)CSc1nnc(C2CC2)n1C	none (no result: MCL1 BIM primary, Bcl-xL primary, MEX-5 binding)
CCCC(C)c1nnc(NC(=O)CS(=O)(=O)Cc2ccccc2)s1 (stereo unspecified)	LANA-H2A inh 30
Cc1ccc(S(=O)(=O)N2CCOCC2)cc1NC(=O)Nc1ccc([N+](=O)[O-])cc1	none (no result: MCL1 BIM primary, Bcl-xL primary, MEX-5 binding)
Cc1ccc(NC(=O)CN2CCCC2c2cccn2C)c(Br)c1 (stereo unspecified)	none (no result: MCL1 BIM primary, Bcl-xL primary, MEX-5 binding)
CCCN(CC(=O)Nc1ccccc1OC)C(=O)CCNC(=O)c1ccccc1OC	LANA-H2A inh 41
COc1cc(/C=C/C(=O)N2CCCC2)cc(OC)c1OC	LANA-H2A inh 9.1
CCC(=O)NC(C)c1cc(Cl)c2ccccc2c1O (stereo unspecified)	none (no result: MEX-5 binding)
Cc1ccsc1C(=O)OCC(=O)Nc1c(Cl)cccc1C(F)(F)F	none
CC[C@@]1(C(=O)OC)N[C@H](CN(C)C(=O)Nc2ccc(Cl)cc2)[C@@H]2C(=O)N(Cc3ccccc3)C(=O)[C@@H]21	none (no result: MCL1 BIM primary, Bcl-xL primary, MEX-5 binding)
NS(=O)(=O)c1cccc(NC(=O)COC(=O)CNC(=O)c2ccc(-c3ccccc3)cc2)c1	none (no result: MEX-5 binding)
Cc1cccn2c(=O)c(C=O)c(NCc3ccccc3)nc12	none
C=CCOn1c(=O)c(-c2cc3ccccc3o2)[n+]([O-])c2ccccc21	Bcl-xL primary 45, MEX-5 binding -27
Cc1c(-n2c(SCC(=O)NC(C)C)nc3ccccc3c2=O)c(=O)n(-c2ccccc2)n1C	none
Oc1ccc(N=Nc2ccccc2-c2nn[nH]n2)c(O)c1	Bcl-xL primary 31, MEX-5 binding -35
CC(=O)NN1C(=O)/C(=C\c2ccc(O)cc2)SC1=S	MEX-5 binding inconclusive
Cc1csc(-c2coc3cc(O)cc(C)c3c2=O)n1	LANA-H2A inh 8.1
CC(=O)c1ccc(NC(=S)Nc2ccc(Br)c(Cl)c2)cc1	LANA-H2A inh 36
COCCOc1ccc(C(F)(F)F)cc1NC(=O)COC(=O)c1ccc(N2CCCC2=O)cc1	none (no result: MCL1 BIM primary, Bcl-xL primary, MEX-5 binding)
COc1ccccc1NC(=O)C(=O)N/N=C(\C)CC(=O)Nc1ccccn1	LANA-H2A inh 24
Cc1ccc(N2C(=O)[C@@H]3[C@H](C2=O)C2c4ccccc4C=NN2[C@@H]3C(=O)c2ccc(Cl)cc2)cc1 (stereo partly specified)	none
CCN1C(=O)/C(=C\c2cccs2)C(C(=O)OC)=C1C	MEX-5 binding -78
CCOc1ccc(C(=O)N2CCN(c3ccccc3)CC2)cc1OCC	none
O=C(CSCCO)Nc1cccc([N+](=O)[O-])c1	none
Cc1cc(NC(=O)COc2ccc3ccccc3c2Br)no1	none (no result: MCL1 BIM primary, Bcl-xL primary, MEX-5 binding)
Cc1ccc(NC(=O)CN(C)C(=O)c2cc(-c3cccs3)nn2-c2ccccc2)cc1	none (no result: MEX-5 binding)
COc1ccc(CCn2c(C)nc3c(c(=O)c4ccccc4n3C)c2=O)cc1	LANA-H2A inh 11
O=C(Nc1ccccc1)c1nccn1Cc1ccc(F)cc1	none
COc1ccc(-c2coc3cc4oc(=O)cc(-c5ccccc5)c4cc23)cc1F	Bcl-xL primary 37 (no result: MEX-5 binding)
NNc1ncnc2c1cnn2-c1ccccc1	LANA-H2A inh 26
Cc1c(Cc2ccccc2)c(=O)oc2c(CN(C)C)c(O)c(Cl)cc12	LANA-H2A inh 5.7
CCn1nc(C(=O)Nc2ccc(S(=O)(=O)Nc3ncccn3)cc2)c2ccccc2c1=O	none
COc1ccccc1C/C(N)=N/OC(=O)COc1cc(C)cc(C)c1C	none
CCOc1cc(C2C(C#N)=C(N)OC(C)=C2C(C)=O)cc(Br)c1O (stereo unspecified)	MCL1 BIM primary 138, Bcl-xL primary 115, MEX-5 binding -69, GLD-1 TGE inh 88
CCCOc1ccc(CNC(=O)c2ccc3c(c2)N(CC)CCS3)cc1	none
CCc1cc2c(=O)c(-c3nc(C)cs3)coc2cc1O	none
COc1ccc(C)cc1NC(=O)CN1CCCC1c1ccc2c(c1)OCCCO2 (stereo unspecified)	none (no result: MCL1 BIM primary, Bcl-xL primary, MEX-5 binding)
O=C(CS(=O)(=O)c1cn(Cc2ccc(Cl)cc2)c2ccccc12)N1CCCCC1	Bcl-xL primary 30
Cc1ccc(C(=O)NN2C(=O)/C(=C/c3cn(C)c4ccccc34)SC2=S)cc1	none (no result: MEX-5 binding, LANA-H2A inh)
COc1ccc2c3c(cccc13)OCC2=O	Bcl-xL primary 31
Cc1ccc(C2NC(=O)c3c(sc4c3CCN(C)C4)N2)o1 (stereo unspecified)	Bcl-xL primary 40
Cc1nc2cc(N3CCOCC3)c(NC(=O)C3CC3)cc2c(=O)n1Cc1ccccc1	LANA-H2A inh 56.1
CCN(CC)S(=O)(=O)c1ccc(C(=O)OCCN2C(=O)c3cccc4c(N5CCOCC5)ccc(c34)C2=O)cc1	MEX-5 binding inconclusive, LANA-H2A inh 27
COc1ccc2c(c1)c(=O)oc1cc3occ(C(C)(C)C)c3cc12	LANA-H2A inh 12
O=C(CN(C(=O)CCC(=O)Nc1nccs1)c1cccc(F)c1)NCc1ccccc1	none
Cc1cc(C)nc(SC2CC(=O)N(c3ccc(C)c(C)c3)C2=O)n1 (stereo unspecified)	LANA-H2A inh 16
CCOc1ccccc1Nc1nnc(SCC(=O)N(C)C2CCS(=O)(=O)C2)s1 (stereo unspecified)	none (no result: MCL1 BIM primary, Bcl-xL primary, MEX-5 binding)
CCOc1ccc2[nH]c3ncccc3c(=O)c2c1	MCL1 BIM primary 52, Bcl-xL primary 42
CN1CCN(CC(=O)Nc2ccc([N+](=O)[O-])cc2Br)CC1	none
N#Cc1cc2cc3c(cc2nc1SCC(=O)N1CCCC1)OCCO3	none
O=C(Nc1ccccc1F)c1cc(-c2ccco2)nc2ccccc12	none (no result: MEX-5 binding)
COc1ccc(-c2nn(Cc3ccccc3)cc2C(=O)N2CCN(c3ncccn3)CC2)cc1	none (no result: MEX-5 binding)
C[N+]1(CC(=O)Nc2ccc(F)cc2)CCN(C(=O)c2ccco2)CC1	none
COCC(=O)N(C)C[C@H]1N[C@@](C)(C(=O)OC)[C@H]2C(=O)N(Cc3ccccc3)C(=O)[C@@H]12	none (no result: MCL1 BIM primary, Bcl-xL primary, MEX-5 binding, LANA-H2A inh)
